Screening data deposited in PubChem by National Center for Advancing Translational Sciences (NCATS).
BLM helicase inh: qHTS Assay for Inhibitors of Bloom's syndrome helicase (BLM); recombinant BLM DNA unwinding, fluorescence dequenching; Potency, µM (top dose mostly 56.1 µM), actives largely listed as inhibitors; actives 0.2% (n = 350,000); note: nearly all actives have a fitted effect of over 35% in size
RECQ1 inh-1: qHTS Assay for Inhibitors of RecQ-Like Dna Helicase 1 (RECQ1) | ATP-dependent DNA helicase Q1 (Homo sapiens), P46063 | RECQ1 DNA unwinding, red fluorescence kinetic read | Potency, µM (titrated, usually from 57.3 µM), usual class: inhibitors | actives 0.54% (n = 240,000) | AID 2549, 2010; note: nearly all actives have a fitted effect of over 30% in size
Target sequence (P46063 whole entry, looked up): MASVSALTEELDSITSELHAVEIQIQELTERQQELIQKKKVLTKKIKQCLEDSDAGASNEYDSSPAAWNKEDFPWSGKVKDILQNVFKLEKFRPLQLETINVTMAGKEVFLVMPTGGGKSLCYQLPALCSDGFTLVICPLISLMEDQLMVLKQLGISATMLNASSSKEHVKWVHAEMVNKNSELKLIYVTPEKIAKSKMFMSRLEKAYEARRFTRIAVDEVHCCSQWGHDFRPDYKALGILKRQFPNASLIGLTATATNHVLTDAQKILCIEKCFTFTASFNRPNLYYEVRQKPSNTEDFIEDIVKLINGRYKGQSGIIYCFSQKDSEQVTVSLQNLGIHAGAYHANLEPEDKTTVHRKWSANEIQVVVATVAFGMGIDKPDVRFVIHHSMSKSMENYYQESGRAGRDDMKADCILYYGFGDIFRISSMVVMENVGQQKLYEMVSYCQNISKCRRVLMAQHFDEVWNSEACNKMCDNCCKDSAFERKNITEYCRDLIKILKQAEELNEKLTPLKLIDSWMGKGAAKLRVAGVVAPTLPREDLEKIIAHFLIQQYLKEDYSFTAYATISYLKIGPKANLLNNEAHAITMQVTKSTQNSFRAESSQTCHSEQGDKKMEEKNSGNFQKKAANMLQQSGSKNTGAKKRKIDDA
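50 nM RECQ1T1 preincubated 15 min with compound in Tris pH 8.0 buffer with MgCl2, DTT, Tween-20 and 2.5 ug/ml poly(dI-dC); started with 200 nM TAMRA/BHQ-2 forked duplex and 2 mM ATP. Unwinding read as fluorescence (525/598 nm), two reads 2 h apart.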
WRN helicase inh: qHTS for Inhibitors of WRN Helicase; Bifunctional 3'-5' exonuclease/ATP-dependent helicase WRN (Homo sapiens), Q14191; WRN helicase unwinding, fluorescent forked duplex, kinetic; Potency, µM (highest dose often 114 µM), usual class: inhibitors; actives 0.46% (n = 360,000); note: nearly all actives have a fitted effect of over 55% in size
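WRN at 20 nM final preincubated with compound 15 min at room temperature; reaction started with 100 nM fluorophore/quencher forked duplex oligonucleotide and 2 mM ATP final. Unwinding followed kinetically by red fluorescence (ex 525, em 598 nm).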
TRb-SRC2 inh: qHTS for Inhibitors of the Interaction of Thyroid Hormone Receptor and Steroid Receptor Coregulator 2; Thyroid hormone receptor beta (Homo sapiens), P10828; TRbeta-SRC2 peptide binding, fluorescence polarization; receptor liganded with 1 µM T3; Potency, µM (top dose mostly 106 µM), usual class: inhibitors; actives 0.065% (n = 280,000); AID 1469, 2008; note: nearly all actives have a fitted effect of over 50% in size
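TRb LBD 0.6 uM + Texas Red SRC2 peptide 20 nM, 1 uM T3, Tris buffer w/ 5% DMSO; compound pinned, 5 h RT; FP read ex 555/em 632; normalized to unbound and bound controls.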
TexasRed fluor: Total Fluorescence Counterscreen for Inhibitors of the Interaction of Thyroid Hormone Receptor and Steroid Receptor Coregulator 2 | TRb/SRC2 Texas Red total fluorescence interference | Potency, µM (titrated, usually from 106 µM) | actives 0.29% (n = 280,000) | AID 1479, 2009; active = well fitted curve in either direction with a large enough effect; inconclusive = small, poorly fitted or top-dose-only effect
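Human TRb ligand-binding domain at 0.6 uM with 20 nM Texas Red SRC2 peptide in Tris buffer containing 1 uM T3 and 5% DMSO, incubated with compound 5 h at ambient temperature. Total fluorescence (555/632 nm) calculated as parallel + 2 × perpendicular.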
APE1 inh: qHTS Assay for Inhibitors of the Human Apurinic/apyrimidinic Endonuclease 1 (APE1); recombinant APE1, TAMRA/BHQ-2 abasic DNA cleavage fluorescence; Potency, µM (highest dose often 65.8 µM), most hits filed as inhibitors; actives 0.35% (n = 350,000); AID 2517, 2012; note: nearly all actives have a fitted effect of over 55% in size
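Readout is kinetic fluorescence (ex 525, em 598 nm) from cleavage of 50 nM TAMRA/BHQ-2 THF abasic duplex by 0.75 nM APE1, compound added 15 min beforehand at RT.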
RECQ1 inh conf: Confirmation qHTS Assay for Inhibitors of RecQ-Like Dna Helicase 1 (RECQ1); actives 28% (n = 610); shares compounds with RECQ1 inh-1; Potency, µM (doses to about 229 µM), actives largely listed as inhibitors; RECQ1 helicase DNA unwinding, fluorescence; note: nearly all actives have a fitted effect of over 45% in size
ADP FP counter: Counterscreen for RECQ1 Inhibitors: ADP Fluorescence Polarization Displacement Assay; actives 27% (n = 530); Potency, µM (titrated, usually from 228 µM), most hits filed as inhibitors; AID 2711, 2010; shares compounds with RECQ1 inh-1; ADP fluorescence polarization displacement counterscreen; note: nearly all actives have a fitted effect of over 45% in size
RECQ1 inh-2: Confirmation qHTS Assay for Inhibitors of RecQ-Like Dna Helicase 1 (RECQ1) - Round 2 Cherry Picks. shares compounds with RECQ1 inh-1. recombinant RECQ1 DNA unwinding, red fluorescence. Potency, µM (top dose mostly 119 µM), most hits filed as inhibitors. actives 15% (n = 1,100); note: nearly all actives have a fitted effect of over 50% in size
Hits are given with their value; . = inactive; ? = inconclusive; / = no result given; [ ] = dose if it differs, or a comment. A selection: hits, their analogues and other compounds. The true share with any hit is near 0.91%. Unless noted, calls come from the whole dose curve; as a rule, active = well fitted curve in the direction sought with a large enough effect; inconclusive = small, poorly fitted or top-dose-only effect, or another doubt; inactive = no such curve, though single readings can be large; an effect the other way counts as inactive or inconclusive.

SMILES	BLM helicase inh	RECQ1 inh-1	WRN helicase inh	TRb-SRC2 inh	TexasRed fluor	APE1 inh	RECQ1 inh-2	others
Cc1onc(-c2c(F)cccc2Cl)c1C(=O)OCC(=O)c1c[nH]c2ccccc12	.	22µM	.	.	.	?	.
Nc1nc(Nc2cccc(Cl)c2)nc(NCc2ccco2)c1[N+](=O)[O-]	?	?	?	.	.	.	79µM
OC(c1ccc(F)c(F)c1)c1ncc(-c2ccccc2F)[nH]1 (stereo unspecified)	/	/	.	/	/	/	/
COc1ccc(-c2cc3nc(-c4ccccc4)cc(N4CCCC(O)C4)n3n2)cc1 (stereo unspecified)	.	?	.	.	.	.	.
CSc1nc2ccccc2cc1/C=C(\C#N)c1cccc(Cl)c1	.	13µM	.	.	.	.	.
COc1cccc(-c2cc(C(F)(F)F)nc(-n3cccn3)n2)c1	.	.	.	.	.	.	/
Cc1ccc(OCc2nnc(SC(C)C(=O)O)n2Cc2ccccc2)cc1 (stereo unspecified)	.	.	.	.	.	.	/	RECQ1 inh conf=.;ADP FP counter=.
Cc1cc(C)c(S(=O)(=O)NCC23C=CC(O2)C2C(=O)N(c4ccccc4)C(=O)C23)c(C)c1 (stereo unspecified)	.	11µM	.	.	.	.	.
c1ccc(-c2ccc(OCCN3CCCC3)cc2)cc1	.	.	/	.	.	.	/
CC1CCCCN1C(=O)c1ccc2c(c1)N(Cc1ccc(F)cc1)C(=O)c1ccccc1S2(=O)=O (stereo unspecified)	.	/	/	.	.	/	/
C=C1C=C(C(F)F)n2ncc(C(=O)NCc3ccccc3C(F)(F)F)c2N1	/	/	/	/	/	.	/
CCN1CCN(c2cc(C)c3cc(NC(=O)c4ccc(OC)c(OC)c4)ccc3n2)CC1	.	22µM	.	.	.	.	?
CC(C)n1c(SCC(=O)Nc2ccc(F)cc2)nnc1C1CC1	.	/	?	/	/	.	/
CC(=O)C1=C(C)OC2(O)c3ccccc3C(=O)C12O (stereo unspecified)	.	?	.	.	.	?	.
Cc1cc(O)cc(O)c1C(=O)OC1(C)C(=O)C=C2C=C(/C=C/C(=O)O)OC=C2C1=O (stereo unspecified)	.	28µM	/	.	.	14µM	?
Cc1nn(Cc2ccc(F)cc2)c(C)c1NC(=O)c1cc(-c2ccco2)on1	.	?	.	.	.	.	?
O=C(N/N=C/c1ccc(-c2ccccc2[N+](=O)[O-])o1)c1cncc(Br)c1	.	.	.	.	.	.	/
Nc1c(C(=O)Nc2ccc(F)cc2)sc2nc(-c3ccco3)ccc12	.	22µM	.	.	.	?	.
CCS(=O)(=O)NCc1ccc2c(c1)cc(C)n2C	.	.	.	.	.	.	/
COc1ccc2c(c1)O[C@@H](c1cccc(C(F)(F)F)c1)[C@H](OC(=O)NCCOc1ccccc1)C2=O	.	.	/	.	.	.	/
O=C(CSc1nnnn1-c1ccc(F)cc1)c1ccc(O)c(O)c1	.	5µM	?	.	.	.	?	RECQ1 inh conf=.;ADP FP counter=.
NC(=O)N/N=C/c1ccc(N2CCOCC2)s1	.	.	.	.	.	.	/
O=C1c2ccccc2C(c2nnnn2-c2ccc3c(c2)OCCO3)N1CCc1c[nH]c2ccccc12 (stereo unspecified)	/	/	.	/	/	/	/
CCCc1nc2oc(C(=O)OCC)c(N)c2c2c1COC(C)(C)C2	.	?	.	.	.	?	.
CCOC(=O)c1ccc(CC(=O)c2ccc(O)c(O)c2O)o1	.	1.4µM	?	.	.	?	/	RECQ1 inh conf=.;ADP FP counter=.
SMILES	BLM helicase inh	RECQ1 inh-1	WRN helicase inh	TRb-SRC2 inh	TexasRed fluor	APE1 inh	RECQ1 inh-2	others
CC(C)Cn1c(N)c(C(=O)COC(=O)c2cc(-c3ccccc3)nc3ccccc23)c(=O)n(C)c1=O	.	.	.	.	.	.	/
O=C(c1ccncc1)N1CCN(C2CCC(c3ccccc3)CC2)CC1 (stereo unspecified)	.	?	?	.	.	.	.
O=C(CSc1nnc(-c2ccccc2)n1Cc1ccccc1)N1CCOCC1	.	.	.	.	.	.	/
CCCCCCc1cc2cc(C(=O)OCC)c(=O)oc2cc1O	.	.	.	.	.	.	/
CCCCOC(=O)CSC1=C(C#N)C(c2ccccc2OC)C(C#N)C(=O)N1 (stereo unspecified)	.	14µM	.	.	.	.	?
CCOC(=O)c1sc(-c2ccc(Br)cc2)cc1N	.	32µM	.	.	.	.	.
NC(Cc1ccccc1)C(O)c1ccco1 (stereo unspecified)	.	.	/	.	.	.	/
O=C(c1cc(-c2ccco2)on1)N1CCCc2ccccc21	.	40µM	.	.	.	.	?
O=C(O)CCSc1nnc(COc2cccc3ccccc23)n1-c1cccc(Cl)c1	.	.	.	.	.	.	/	RECQ1 inh conf=.;ADP FP counter=.
Cc1nnc2ccc(-c3ccc(NS(=O)(=O)c4ccccc4)cc3)nn12	/	/	.	/	/	.	/
CCCc1ccc(/C=C2\C(=O)c3ccccc3C(O)=C2C(=O)OCC)cc1	.	.	/	.	.	.	/
COc1ccc2c(c1)CC/C(=C\c1ccc(OC)c(Cn3cccn3)c1)C2=O	.	.	.	.	.	.	/
CCNc1ncc2nc(-c3cccs3)c(=O)n(CCc3ccccc3)c2n1	.	28µM	/	/	/	.	79µM
Cc1ccc(-c2noc(C3CCCN(S(=O)(=O)c4ccc5ccccc5c4)C3)n2)o1 (stereo unspecified)	.	.	.	.	.	.	/
Cc1nn(-c2ccccc2)c(Cl)c1C(=O)NCc1cccs1	.	?	.	.	.	.	.
CCCCC/C=C\C/C=C\CCCCCCCC(=O)OC	/	/	/	.	.	/	/
Nc1nc(Nc2cccc(Cl)c2)nc(NCCO)c1[N+](=O)[O-]	?	?	.	.	.	.	50µM
